Screens from PubChem.
Only some compounds are listed: those with a hit (about 5.7% of all), similar ones and a draw of the others.
MPTP inh: blocks calcium-induced mitochondrial swelling; isolated mouse mitochondria, Ca2+ swelling absorbance, 30 min; 360,000 tested, 1.4% active; inhibition, % at 10 µM; AID 602449;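 active = inhibition of 50% or more, scaled per plate between neutral and stimulator controls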
GRIN3A LBD mod: NR3A (human) ligand-binding domain modulation. 340,000 tested, 2.5% active. NR3A LBD differential scanning fluorimetry, Tm shift; 0% = protein alone, 100% = glycine-bound protein. Tm shift relative to glycine control, % at 25 µM. AID 1259313;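 active = melting temperature shift of at least 10% of the positive control shift, at one fixed dose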
Myeloid diff 2: compounds promoting myeloid differentiation. calls only at 10 µM. ER-HoxA9 myeloid progenitors, lysozyme-GFP differentiation, flow cytometry. AID 624256. 360,000 tested, 1% active;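 active = normalized GFP-positive differentiation at or above the plate's own cutoff, the solvent-only control mean plus 3 SD; inconclusive = no clear call, values can overlap the other calls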;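 note: cells exposed to compound for four days before flow analysis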
rCAG binder: binds r(CAG) RNA repeats; r(CAG) RNA repeat, TO-PRO-1 dye displacement fluorescence; inhibition, % at 3 µM; 370,000 tested, 1.3% active; AID 651821;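 active = inhibition above the plate cutoff, the mean of all test compounds on that plate plus 3 SD, cut at about 35% in these data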;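 note: higher means more dye released from RNA so lower well fluorescence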
FAS-TE inh: blocks the thioesterase domain of human fatty acid synthase | P49327 | recombinant FAS-TE, OMFH fluorogenic substrate, fluorescence endpoint | inhibition, % at 15 µM | 360,000 tested, 0.67% active;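 active = compounds whose normalised, plate-corrected inhibition of enzyme fluorescence in the single-dose primary screen is 50% or more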
Large screens that a line does not name were inactive.

COc1ccc(NC(=O)CSc2nnc(N)s2)c([N+](=O)[O-])c1	none (no result: Myeloid diff 2)
COc1ccccc1NC(=O)Nc1nnc(CC(=O)Nc2ccccc2)s1	none (no result: MPTP inh, GRIN3A LBD mod, Myeloid diff 2, FAS-TE inh)
CCC(C)(C(=O)NC1CCCC1)N(Cc1ccco1)C(=O)c1ccc2c(c1)OCO2 (stereo not given)	Myeloid diff 2 active
COc1ccccc1NC(=O)CSc1c2c(nc3ccccc13)CCC2	none
O=c1oc(-c2cccnc2)nc2ccccc12	none
COc1ccc([C@@H]2[C@@H]3C(=O)N(C(C)(C)C)C(=O)[C@@H]3[C@]3(Cc4ccccc4)C(=O)N(c4ccc(Br)cc4)C(=O)N23)cc1	none (no result: rCAG binder)
CC(=O)Nc1ccc(NC(=O)COC(=O)c2cc([N+](=O)[O-])ccc2N2CCOCC2)cc1	GRIN3A LBD mod 23.2
COc1ccc(-n2cccc2/C=C2\C(=N)N3N=C(c4ccco4)SC3=NC2=O)cc1	rCAG binder 51
CCOC(=O)[C@H]1[C@H]2COc3ccc(OC)cc3[C@@H]2N2C(=O)c3cc(C)ccc3NC(=O)[C@@]12C	none
O=C(Nc1ccc(Nc2ccccc2)cc1)c1ccc(F)cc1	GRIN3A LBD mod 14.7
Cc1ccc(C)c(CSc2nnc(-c3cccs3)n2Cc2ccco2)c1	Myeloid diff 2 active
CCCc1ccc(-c2cc(C(=O)NCCc3ccc(S(N)(=O)=O)cc3)c3ccccc3n2)cc1	GRIN3A LBD mod 12
CCCN1CCC(=O)N([C@H](CSc2ccc(Br)cc2)Cc2ccccc2)CC1	Myeloid diff 2 active
O=C1[C@H](Cc2ccccc2)NCCCC[C@@H](c2ccc(Cl)cc2)N1Cc1ccc(Cl)cc1	none
COC(=O)Nc1ccc([N+](=O)[O-])cc1OC	none
CCCCCC(=O)NC(NC(=S)N1CCOCC1)C(Cl)(Cl)Cl (stereo not given)	none
COC(=O)Cn1c(=NC(=O)C(C)C)sc2c(C)cc(C)cc21	GRIN3A LBD mod 20
O=C(NNC(=O)c1cc2ccccc2cc1O)Nc1ccc(Br)cc1	GRIN3A LBD mod 19
O=C(Nc1ccc(F)cc1)OCc1cn(Cc2ccccc2)nn1	none (no result: MPTP inh, GRIN3A LBD mod, Myeloid diff 2, FAS-TE inh)
O=C(CSc1nnnn1-c1ccccc1)NCc1cccs1	Myeloid diff 2 active
Cc1ccc(C(=O)NCCn2c(N)c(C#N)c3nc4ccccc4nc32)cc1	Myeloid diff 2 active
CCS(=O)(=O)c1ccc2oc(Nc3ccc(OC)cc3)nc2c1	none
CCOC(=O)c1c(O)c2ccccc2n(-c2ccccc2)c1=O	GRIN3A LBD mod 11.0
C/C(=N\N(Cc1ccccc1)c1ccccc1)c1cccnc1	none
COC(=O)[C@]12C[C@H](CC(=O)NCc3cccc4ccccc34)C(=O)N(Cc3cccc4ccccc34)C1=C[C@H](COCc1ccccc1)O[C@@H]2C	none (no result: MPTP inh, GRIN3A LBD mod, Myeloid diff 2, FAS-TE inh)
C/C(=N/NC(=O)c1cc(-c2cccc([N+](=O)[O-])c2)n[nH]1)c1cccc(O)c1	GRIN3A LBD mod 10.5
Nc1sc(-c2ccccc2)cc1C(=O)N/N=C/c1ccc(Cl)cc1	GRIN3A LBD mod 13.2
CCCN1CCCCC(NC(=O)c2ccc(F)c(F)c2)C1=O (stereo not given)	none (no result: MPTP inh, GRIN3A LBD mod, Myeloid diff 2, FAS-TE inh)
Oc1ccc(/C=N/NC(=S)Nc2cccnc2)cc1O	none
CCOC(=O)Cn1nc(-c2ccc(Cl)cc2)cc1N	none
CC(=O)c1ccc(NC(=O)c2ccc(NC(=O)CCS(=O)(=O)c3cccs3)cc2)cc1	GRIN3A LBD mod 21
O=[N+]([O-])c1ccc(Cl)c(-c2ccc(/C=N/n3cnnc3)o2)c1	none
C(=C/c1nccc2c1[nH]c1ccccc12)/c1ccc2c(c1)OCO2	GRIN3A LBD mod 13.5, Myeloid diff 2 active
CCN(CC)S(=O)(=O)c1ccc(Cl)c(C(=O)OC)c1	Myeloid diff 2 active
Cc1ccc(/C=C2\SC(=S)N(CCC(=O)NNC(=O)c3ccccc3O)C2=O)cc1	GRIN3A LBD mod 16
Cc1ccc2c(CN3CCCc4ccccc43)cc(=O)oc2c1C	Myeloid diff 2 active
COc1cc(C2=NOC(C(=O)N3CCOCC3)C2)cc(OC)c1OC (stereo not given)	GRIN3A LBD mod 12.7
O=[N+]([O-])c1cccc(N/N=C/c2ccc(N3CCOCC3)cc2)c1	GRIN3A LBD mod 21.9
O=C(NCc1cccs1)C1CCC(CNS(=O)(=O)c2ccc(Br)s2)CC1 (stereo not given)	none
COC(=O)c1sccc1NC(=O)Nc1cccc(F)c1	GRIN3A LBD mod 10
COCCCC1CCN(C(=O)C2CCC(=O)N(Cc3cccc(F)c3)C2)CC1 (stereo not given)	none
CS(=O)(=O)N1CCC(C(=O)Nc2cc(Cl)ccc2Cl)CC1	none
CCN(CC)S(=O)(=O)c1ccc(N2Cc3ccccc3C2=N)cc1	Myeloid diff 2 active
O=C(N[C@H](Cc1ccccc1)C(=O)N1CCN(CC(=O)N2CCCC2)CC1)[C@H]1O[C@@H](n2ccc(=O)[nH]c2=O)[C@H](O)[C@@H]1O	none (no result: MPTP inh, GRIN3A LBD mod, Myeloid diff 2, FAS-TE inh)
CC(=O)Nc1ccc(S(=O)(=O)N2CCSC2c2ccc(Cl)cc2)cc1 (stereo not given)	none
COc1ccc2nc(N3C(=O)CNC3=S)sc2c1	none
CC(C)(C)c1ccc(-c2nnc(SCC(=O)Nc3cccc4ccccc34)n2Cc2ccco2)cc1	none (no result: MPTP inh, GRIN3A LBD mod, Myeloid diff 2, FAS-TE inh)
S=c1nc(Cc2ccccc2)[nH]c2ccccc12	Myeloid diff 2 active
COc1ccc(/C=C/CN2CCN(CCc3ccccc3)C(CCO)C2)cc1 (stereo not given)	Myeloid diff 2 active
CCN1CCN(c2ccc(S(=O)(=O)N3CCCCC3)cc2NC(=O)/C=C/c2cccc(OC)c2OC)CC1	Myeloid diff 2 active
COC(=O)C(C)NC(=O)c1cn(-c2ccccc2OC)c(=O)c2ccccc12 (stereo not given)	none
CC(=O)Nc1ccc(NC(=O)CSCCc2ccccn2)cc1	none
COC(=O)N1CCC2CC1c1c(Cl)cccc12 (stereo not given)	none (no result: GRIN3A LBD mod)
C[C@H](CO)N1C[C@H](C)[C@@H](CN(C)C(=O)Nc2ccc3c(c2)OCO3)Oc2c(NC(=O)Nc3ccc(C(F)(F)F)cc3)cccc2C1=O	GRIN3A LBD mod 21, Myeloid diff 2 inconclusive, FAS-TE inh 76
COC(=O)Cc1ccc(NC(=O)c2ccc3c(c2)C(=O)N(Cc2ccco2)C3=O)cc1	none
CCc1ccc(C(=O)N/N=C/c2cccc3ccccc23)nc1	GRIN3A LBD mod 11.5
O=c1c2ccccc2nnn1Cc1ccco1	none (no result: MPTP inh, GRIN3A LBD mod, Myeloid diff 2, FAS-TE inh)
N#CCSc1nnc(COc2ccc3ccccc3c2)o1	GRIN3A LBD mod 15
CCOc1cc(/C=C2\SC(=N)N(c3nonc3N)C2=O)ccc1OCCN1CCOCC1	rCAG binder 40
COC(=O)c1ccc(NC(=O)C(=O)N2CCN(C(=S)NCCc3ccccc3)CC2)cc1	GRIN3A LBD mod 15
CC(=O)c1ccc(NC(=O)Nc2cccc3ccccc23)cc1	GRIN3A LBD mod 13
C=CCN1[C@@H](C)[C@H](c2ccccc2)Oc2cccc(N3CCCC3)c2S1(=O)=O	none (no result: MPTP inh, GRIN3A LBD mod, Myeloid diff 2, FAS-TE inh)
O=C(c1ccc([N+](=O)[O-])s1)N1CCCc2ccccc21	Myeloid diff 2 active
C=CCN1C(=O)/C(=C2/Sc3ccccc3N2CCCS(=O)(=O)O)SC1=S	rCAG binder 85
O=C(CSc1ccncc1)Nc1ccc2ccccc2c1	none
CCCc1nc2c(C)cc(Br)cn2c1Cc1ccccc1OC	none (no result: MPTP inh, GRIN3A LBD mod, Myeloid diff 2, FAS-TE inh)
C[C@H]1CCC/C=C/C(=O)c2c(cc(O)c(Cl)c2O)CC(=O)O1	none (no result: MPTP inh, GRIN3A LBD mod, Myeloid diff 2, FAS-TE inh)
Cc1ccc(C(=O)Nc2cc(Cl)ccc2N2CCCCC2)s1	GRIN3A LBD mod 22
COc1cccc(NC(=O)Cn2nnc(C(=O)Nc3cc(Cl)ccc3OC)c2N)c1	GRIN3A LBD mod 25
Cc1noc(C)c1S(=O)(=O)Nc1ccc(C#N)cc1	none
COc1cc2nc(CN(CCC(C)C)Cc3nc4cc(OC)c(OC)cc4c(=O)[nH]3)[nH]c(=O)c2cc1OC	GRIN3A LBD mod 11
COc1cnc(-c2ccccn2)nc1N(C)C	Myeloid diff 2 active
Cc1ccc2nc(SCC(=O)N3CCCc4ccccc43)nc(=O)n2c1	none (no result: Myeloid diff 2)
